# TRHR agonist: activates the human TRH receptor; P34981; TRHR cells, calcium flux fluo-8, FDSS agonist mode; activation, % at 2 µM; 360,000 tested, 0.18% active; AID 493084; also: 0% is about no effect
# Target sequence (P34981 whole entry, looked up): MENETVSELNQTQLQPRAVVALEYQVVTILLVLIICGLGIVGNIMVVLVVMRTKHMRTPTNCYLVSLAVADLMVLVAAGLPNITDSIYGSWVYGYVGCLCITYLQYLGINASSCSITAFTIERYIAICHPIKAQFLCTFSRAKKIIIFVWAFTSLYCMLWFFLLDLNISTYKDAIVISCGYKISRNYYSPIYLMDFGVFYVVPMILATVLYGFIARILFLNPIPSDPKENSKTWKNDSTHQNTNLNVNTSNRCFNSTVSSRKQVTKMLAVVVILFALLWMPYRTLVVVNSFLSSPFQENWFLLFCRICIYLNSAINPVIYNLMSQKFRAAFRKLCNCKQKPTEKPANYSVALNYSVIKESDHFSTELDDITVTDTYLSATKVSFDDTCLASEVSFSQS
#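 Agonist-mode FDSS calcium read (Ex 480/Em 530, 1 s cycles) in 1536-well TRHR cells with fluo-8 dye, after 10-cycle baseline and 23 nL compound addition; TRH at EC20 (10 nM final) added afterwards for the enhancer phase.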
# TRHR enhancer: allosteric enhancers of human TRH receptor. P34981. TRHR cells, fluo-8 calcium fluorescence, EC20 TRH enhancement. enhancement, % at 2 µM. 360,000 tested, 0.66% active. AID 493056; in the data active = enhancement above about 30%; also: 0% is about no effect
#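 Enhancer read-out: after compound pinning and an initial kinetic agonist-mode read, an EC20 of TRH (10 nM final) was injected and fluo-8 calcium signal (Ex 480/Em 530) followed at 1 s/cycle for 100 cycles in TRHR-expressing cells.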
# Epigenetic derep: regulators of epigenetic silencing causing reporter derepression in mouse cells; murine LDR cells, GFP reporter derepression, 30 h; Potency, µM (top dose mostly 53.9 µM), for inactives: at the top dose GFP activation, most hits filed as activators; 280,000 tested, 0.2% active; AID 1865; active = well fitted activation curve with a large enough effect; inconclusive = small, poorly fitted or top-dose-only effect; also: potency is read from the fitted curve at half-maximal effect; % of control where 0% means no effect; nearly all actives have a fitted effect of over 60% in size
#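 Derepression of a silenced CMV-GFP reporter in murine LDR cells is scored by enumerating GFP-positive cells with a laser-scanning microplate cytometer after 30 hours of treatment at 37 C.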
# D1 potentiator: potentiators of human D1 dopamine receptor | 360,000 tested, 0.036% active | HEK293 TREx D1 cells, calcium flux, dopamine EC20 potentiation | P21728 | potentiation, % at 10 µM; in the data active = potentiation above about 30%; also: 0% is about no effect
# D1 antagonist: blocks dopamine activation of the human D1 receptor. P21728. HEK293 TREx D1 cells, calcium flux, dopamine EC80; stronger effect = lower value. activity change, negative = inhibition, % at 10 µM. 360,000 tested, 3.2% active. AID 504652; in the data active = activity change below about -30%; also: % is scaled to controls: 0 for no effect and ±100 for the full control effect
#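 Tetracycline-induced HEK293 T-REx cells with force-coupled D1 receptor were loaded with a no-wash calcium dye. Compound was added after a 10 s baseline and read kinetically for 180 s; EC80 dopamine was then added and calcium flux followed another 180 s.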
# D1 ag: human D1 receptor agonism. activation, % at 2 µM. 360,000 tested, 1% active. P21728. HEK293 T-REx D1 cells, calcium flux, agonist mode; also: 0% is about no effect
#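 Tetracycline-induced HEK293 TREx D1 cells, force-coupled to calcium signalling, were dye-loaded with a no-wash calcium kit. Compound was pin-added after a 10 s baseline. Fluorescence was read kinetically at 1 cycle/s for 180 s, with calcium rises flagged as agonism.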
# * marks the source's active call; other numbers are inactive results; u = inconclusive; x = no result shown; ! = a repeat was not active. Most compounds without a hit are left out; they make up all but 4.6% or so of the library. Rule as the data show it, unless noted: active = activation above about 30%; inactive = the rest.
SMILES,TRHR agonist,TRHR enhancer,Epigenetic derep,D1 potentiator,D1 antagonist,D1 ag
CCCN(c1ccccc1F)S(=O)(=O)c1cc(-c2cc(C)no2)ccc1OC,0,0,x,-8,-46*,6
COc1ccc(CCNC(=O)CCS(=O)(=O)c2ccc3c(c2)NC(=O)CS3)cc1OC,1,1,x,5,8,4
CCOc1ccc(OCc2ccc(C(=O)N3CCOCC3)cc2)cc1,0,-5,5%,-10,-11,8
CCCCC(=O)Nc1ccc(OCc2cc(=O)n3ccc(C)cc3n2)cc1,0,-2,3%,-1,0,0
Cc1ccc(C)c(S(=O)(=O)NCc2ccncc2)c1,-3,15,-1%,-11,-43*,11
Cc1cc(C)c(/C=C/c2onc(C)c2S(=O)(=O)N2CCC(C(=O)N(C)Cc3ccccc3)CC2)c(C)c1,1,4,-2%,-1,2,5
CCC1CN(C(=O)NCc2ccc(F)cc2)c2ccccc2O1 (centres undefined),0,3,1%,-6,-56*!,-1
Cc1cccc(N2CCN(C(=S)NC3CCCCC3)CC2)c1C,4,-5,1%,-4,-33*,6
O=C(Nc1ccc([N+](=O)[O-])cc1)C1CC1(c1ccccc1)c1ccccc1 (centres undefined),1,1,0%,-3,-22,8
O=C(O)c1ccccc1C(=O)N1CCN(c2cccc(Cl)c2)CC1,1,-1,0%,-24,-44*,5
CCc1ccc(-n2c(=O)c3cccnc3n2CC(=O)NCc2ccc(C)cc2)cc1,0,-4,10%,-5,14,6
Cc1ccc(-n2nnc3c(sc4nc(C)c(C)cc43)c2=O)cc1Cl,1,1,2%,0,2,0
Cc1cc(C(F)F)n2ncc(C(=O)NCc3ccccc3F)c2n1,0,-5,-1%,-4,-32*,2
CCOC(=O)N1CCC(NS(=O)(=O)c2ccc(C)cc2)CC1,-2,0,-1%,-4,-39*,6
O=C(C1CCC1)N1CCN(c2cccc(C(F)(F)F)c2)CC1,0,4,x,-7,-54*,5
CCOC(=O)CN(C(=O)CSc1nnc(CNc2ccc(F)cc2)n1C)c1ccccc1,0,-2,-1%,-1,9,0
CCOC(=O)c1c(C)[nH]c(C)c1S(=O)(=O)N(C)CC(=O)Nc1cc(C)ccc1OC,-1,-2,x,-7,-40*,0
Cc1ccc2sc(N(CCCN(C)C)C(=O)CCS(=O)(=O)c3ccccc3)nc2c1C,3,-2,x,-7,-17,64*
CC(C)COc1ccccc1C1CC(=O)Nc2cc3c(cc21)OCO3 (centres undefined),1,2,1%,-1,4,26
Cc1ccc(NC(=O)CCS(=O)(=O)c2ccc(Br)s2)cc1,-1,-2,x,-8,-53*,4
Fc1ccc(-c2noc3ncnc(NC4CCCCC4)c23)cc1,-1,-10,0%,8,-4,-1
COC(=O)c1ccc(C)c(NC(=O)CCSc2ccc(C)cc2)c1,0,34*,2%,-11,-18,3
O=C(c1ccc2nccnc2c1)N1CCN(c2cccc(C(F)(F)F)c2)CC1,0,31*,x,1,20,-1
CCOC(=O)C1CCN(CC(C)(C)NS(=O)(=O)c2ccc(Cl)cc2)CC1,0,1,x,-12,-31*,2
CCOC(=O)c1c(C)[nH]c(C)c1S(=O)(=O)N1CCCC(C(=O)NCc2ccc(N(C)C)cc2)C1 (centres undefined),0,-2,0%,-4,-31*,3
SMILES,TRHR agonist,TRHR enhancer,Epigenetic derep,D1 potentiator,D1 antagonist,D1 ag
CCCc1nc2ccccc2n1CCOc1ccccc1,0,-7,5%,-21,-49*,21
CC(C)CCNC(=O)CCCn1c(=O)c2cccn2c2ccccc21,0,12,0%,-4,-37*,7
COc1ccc(-n2c3c(cc(-c4nc(-c5ccc(Cl)cc5)cs4)c2=O)C(=O)CC(C)(C)C3)cc1,2,3,0%,5,-3,-2
Cc1ccc([N+](=O)[O-])cc1N/C=C1\CCCCC1=O,0,13,3.5µM*,-4,13,37*
Cc1ccc(OCC(=O)Nc2cc(C)on2)c([N+](=O)[O-])n1,1,-5,-1%,5,4,1
COc1ccccc1CNS(=O)(=O)c1ccc2c(c1)CC(C)N2C(C)=O (centres undefined),1,-7,-1%,-2,-8,15
COc1ccc(N2CCN(C(=O)c3cnc(N4CCOCC4)c4ccccc34)CC2)cc1,0,3,0%,-3,5,3
COc1ccc2cc(C(C)C(=O)OC(C)C)ccc2c1 (centres undefined),0,-3,x,0,-37*,1
CCCCNC(=O)C1CCC(CNS(=O)(=O)c2ccc(Cl)cc2)CC1 (centres undefined),-1,2,1%,-1,-13,16
Clc1cccc2c3c([nH]c12)CCNC3,1,-2,x,-10,-16,2
CCOc1ccc(CNC(=O)CCCn2c(=O)c3cccn3c3ccccc32)cc1,0,-1,0%,-3,10,1
O=C1c2cccc3c(O)ccc(c23)C(=O)N1Cc1ccco1,235*,33*,0%,0,6,272*
O=C(CCn1nnc2ccccc21)Nc1nnc(-c2ccccc2F)s1,0,-4,-6%,-4,-12,5
CC(C)CN(C(=O)COc1ccc(-c2nnco2)cc1)C1CCS(=O)(=O)C1 (centres undefined),1,-3,x,3,-47*,1
CCOc1ccc(C2C(=O)N(C3CCCCCC3)CC(=O)N2CCc2ccc(Cl)cc2)cc1OC (centres undefined),0,1,7%,-1,8,-2
COc1ccc(OC)c(NC(=O)Cn2c(=O)cc(C)c3c(C)nn(-c4cccc(Cl)c4C)c32)c1,0,3,-3%,-3,2,1
CC(C)(C)C(=O)COC(=O)CNC(=O)c1ccc(Oc2ccccc2)cc1,0,-3,4%,7,-49*,159*
CCCc1cc(C(=O)Nc2ccc(C(=O)c3ccc(F)cc3)cc2)n(C)n1,2,-4,x,-12,-19,23
O=C(O)CCC(=O)N1N=C(c2ccccc2)CC1c1ccc2nccnc2c1 (centres undefined),1,-4,1%,-4,8,1
CCc1nc(-c2ccc(C)c(S(=O)(=O)N3CCN(c4ccc(C(C)=O)cc4)CC3)c2)no1,0,14,0%,2,3,4
